LANA DNA inh: blocks KSHV LANA C-terminal domain binding to DNA; MBP-C-LANA/FAM-LBS DNA binding, fluorescence polarization; inhibition, % at 9 µM; 340,000 tested, 0.078% active;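 active = highest replicate inhibition at or above 60% at 9 µM, even if other replicates fall short; inactive = all replicates below 60% inhibition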;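 also: 0% = neutral control wells and 100% = 4 µM acridine orange control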
Keap1 Nrf2 FP: disrupts human Keap1 binding to Nrf2 peptide. Q14145. Keap1 Kelch-Nrf2 peptide fluorescence polarization, 1536-well. inhibition, % at 9.4 µM. 340,000 tested, 0.15% active. AID 504523; in the data active = inhibition above about 12%; inconclusive = no clear call, values can overlap the other calls; inactive = below about 7.3%;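 also: human Keap1 Kelch domain with fluorescein labeled Nrf2 9mer peptide probe; 0% = neutral control wells and 100% = peptide positive control; higher means more block of Keap1 binding to Nrf2 peptide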
LANA-H2A inh: blocks KSHV LANA binding to histone H2A/H2B; inhibition, % (test concentration not listed); AID 2629; 320,000 tested, 0.6% active; Q9QR71; cell-free LANA-H2A/H2B peptide, fluorescence polarization; in the data active = inhibition mostly above about 10%, no sharp cut-off; inactive = mostly below about 6.7%
RTF Ca sens act: increases calcium sensitivity of human cardiac regulated thin filaments; IANBD-labeled TnC RTF fluorescence at EC20 calcium; 0% EC20 calcium, 100% full calcium; activation, % at 7.2 µM; 340,000 tested, 0.24% active;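 active = activation above the mean over all tested compounds plus 3 SD, cut at about 30% in these data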;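 also: rise in fluorescence read as greater calcium sensitivity of cardiac thin filaments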
RTF Ca sens inh: cardiac RTF calcium desensitization; P19429+P45379; IANBD-labeled cardiac RTF, Ca2+ fluorescence; inhibition, % at 7.15 µM; 340,000 tested, 0.12% active;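 active = inhibition above the mean inhibition of all tested compounds plus 3 SD, cut at about 17% in these data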;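 also: assay run at fixed EC70 calcium of 1.6 mM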
* hit, by the source's call; i = inactive; ? = inconclusive; nt = no result given; + = active, no number; ! = not confirmed by another sample. In the library only some 1% were active in any assay of this set; here they are far more common.

SMILES	LANA DNA inh	Keap1 Nrf2 FP	LANA-H2A inh	RTF Ca sens act	RTF Ca sens inh
COc1ccc(/C=C2\C(=O)NCC(=O)N2C)cc1	0	-1	14*	5	-7
Cc1ccc(C2C(C(=O)c3ccco3)=C(O)C(=O)N2c2nnc(C)s2)cc1 (stereo not given)	2	-5	0	1	-8
C=CCSc1nnc(NC(=O)Cn2cnc3c2c(=O)n(C)c(=O)n3C)s1	1	-6	78*	8	-9
CCC(C)Sc1ccc([C@H]2N[C@@](Cc3ccccc3)(C(=O)OC)[C@H]3C(=O)N(CC)C(=O)[C@@H]23)cc1OC (stereo not given in full)	-3	4	-2	2	-5
COc1ccc(N(CC(=O)Nc2cc(C)ccc2C)S(=O)(=O)c2c(C)noc2C)cc1	0	0	4	-4	4
Cn1c(N)c(C(c2ccccc2)c2c(N)n(C)c(=O)n(C)c2=O)c(=O)n(C)c1=O	1	-7	29*	-6	-12
CC(C(=O)Nc1nnc(C2CC2)s1)N1C(=O)C2CC=CCC2C1=O (stereo not given)	2	2	13*	7	-17
CN1OC[C@@H]2CN(Cc3ccccc3)[C@H](c3cccc(-c4ccc(C#N)cc4)c3)C[C@@H]21	-2	-3	nt	7	-9
COc1ccccc1C(=O)NNC(=O)c1cccc(Cl)c1	-2	-6	-3	-1	0
Cc1ccc(S(=O)(=O)n2c([N+](=O)[O-])cnc2C)cc1C	1	-2	12*	3	-6
CC(C)C(=O)c1cc2c(cc1NC(=O)c1ccccc1)OCCO2	-2	1	-4	31*	-4
Cc1ccc(C)n1/N=C1/NC(=O)CS1	87*	0	-2	-16	10
O=C(CSc1ncn[nH]1)Nc1cccc(S(=O)(=O)N2CCCCCC2)c1	-2	-1	2	3	-2
COc1ccc(N(CC(=O)Nc2cc(Cl)ccc2C)S(=O)(=O)c2c(C)noc2C)cc1	-1	-3	51*	-1	-1
Cn1nc(C(F)(F)F)cc1-c1ccc(/C=C(\C#N)C(=O)c2ccccc2)s1	-5	?	20*	5	-3
C=C(C)C(=O)Nc1cccc(C2=NOC3(C2)C[C@@H](C(N)=O)N(C(=O)/C=C/C=C/C)C3)c1 (stereo not given in full)	68*	-6	-1	-1	-9
Clc1ccsc1-c1ccnc(-n2cccc2)n1	0	-4	1	-2	-9
O=C(N/N=C/c1cccnc1)c1cc(O)c(O)c(O)c1	15	-6	-1	0	-4
O=C(COc1ccc(Cl)cc1)NCc1ccccc1	1	0	-2	152*	-10
CCCN(CC(=O)Nc1ccc(F)c(F)c1F)C(=O)C1=COCCO1	0	-2	4	5	-18
COC(=O)c1c(=O)n(O)c2ccc(OC)cc2[n+]1[O-]	48	24*	55*	44*	-54
c1ccc2c(c1)OCC(c1nnc3n1-c1ccccc1SC3)O2 (stereo not given)	-2	-2	17*	-3	-9
CCN(CC)CCNC(=O)c1ccc(NC(=O)c2ccc(F)cc2)cc1	1	-1	3	-6	-2
CCCCN1C(=O)/C(=C/C=C2\N(C)c3ccccc3C2(C)C)SC1=S	nt	nt	-1	nt	nt
O=c1[nH]c(=O)c2[nH]c(=O)n(-c3ccccc3)c2[nH]1	0	-7	nt	-5	-3
SMILES	LANA DNA inh	Keap1 Nrf2 FP	LANA-H2A inh	RTF Ca sens act	RTF Ca sens inh
Cc1ccc(C(=O)CC(C(=O)O)P(=O)(c2ccccc2)c2ccccc2)cc1 (stereo not given)	1	-4	2	-4	-2
Cc1ccc2nc(SCC(=O)Nc3nnc(SCC(N)=O)s3)[nH]c2c1	0	-1	2	3	-9
CN(Cc1ccc(OC(F)F)cc1)C(=O)c1cccc(S(=O)(=O)N2CCN(c3ccccc3)CC2)c1	-1	5	nt	-3	4
CCCCOc1ccccc1C(=O)NNC(=S)NC(=O)c1ccccc1[N+](=O)[O-]	1	3	2	0	4
COc1ccccc1NCCC(=O)O	-13	1	0	1	6
COc1ccccc1C(CNC(=O)c1ccc(S(=O)(=O)N2CCCCC2)cc1)N(C)C (stereo not given)	1	-5	+	-1	-10
CC1(c2ccc(Cl)cc2)NC(=O)N(CC(=O)NC(=O)NCc2ccco2)C1=O (stereo not given)	0	1	0	-2	-4
O=C1Nc2ccccc2/C1=C/c1cnc(-c2ccccc2)[nH]1	4	1	-3	36*	-63
CCOC(=O)N1CCc2c(sc(NC(=O)CCS(=O)(=O)c3ccccc3)c2C(N)=O)C1	-2	-8	-9	-2	1
CC(C)C(=O)Nc1cccc(NC(=S)NC(=O)c2cccs2)c1	0	-8	-1	-1	-4
Cc1ccc(S(=O)(=O)/N=C2/NC(=O)/C(=C\c3cc(Br)cc(Br)c3O)S2)cc1	-16	-74	-7	63*	-92
O=C(C1=C[C@@H](c2ccc(C(F)(F)F)cc2)C[C@@H](OCCCCO)O1)N1CCN(Cc2ccc3c(c2)OCO3)CC1	0	-4	-3	0	-1
O=C(NCCc1c[nH]c2ccccc12)C(=O)NCC1OCCCN1S(=O)(=O)c1ccc(F)cc1 (stereo not given)	0	-8	-2	-4	-14
C=C(C)Cn1cnc2cc(C)c(C)cc21	-1	0	10	3	2
O=C(CNS(=O)(=O)c1ccc(F)cc1)N1CCCCCC1	1	-3	1	3	-12
CCC(C)N1C(=O)/C(=C/c2c(NCCCOC(C)C)nc3c(C)cccn3c2=O)SC1=S (stereo not given)	10	-5	-11	133*	-37
O=C(CSc1nnc(C2CC2)n1-c1ccccc1)N1CCNC1=O	7	?	47*	-3	-1
Cc1c2ccccc2nc2c(F)c(NCCO)c(F)c(F)c12	12	-2	nt	42*	-36
O=C(CN(Cc1ccccc1)S(=O)(=O)c1ccc(Br)cc1)NCC1CCCO1 (stereo not given)	1	-8	3	-2	-5
COc1cc(/C=C2\CCCc3c2nc2ccccc2c3C(=O)O)cc(OC)c1O	-1	-1	3	-3	3
COc1ccc(NS(=O)(=O)c2ccc3c(c2)[C@H]2C=CC[C@H]2[C@@H](c2ccc(C(=O)O)cc2)N3)cc1	113*	3	-5	-25	16
Cn1cnnc1SCC(=O)c1ccc(O)c(O)c1	2	-6	-2	0	-6
COCCCn1c(=NC(=O)c2ccncc2)c(C#N)cc2c(=O)n3cccc(C)c3nc21	15	4	5	11	-6
O=C(Nc1ccccc1)OCc1cc(-c2ccccc2Cl)on1	-2	-2	31*	-3	-1
COc1cccc(COCC(O)CN2CCC(C(N)=O)CC2)c1 (stereo not given)	2	5	-2	-3	-3

From PubChem
